Source: PubChem BioAssay (several laboratories)
PTK2B oligo ant: antagonists of Pyk2 self-association, primary screen, Q293 cells, FERM NanoBiT luminescence, HTS | Protein-tyrosine kinase 2-beta (Homo sapiens), Q14289 | actives 0.83% (n = 99,000) | hits give low values | AID 1347419, 2020 | z-score (the deposit names both 25 µM and 10 µM);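 active = Z-score of -3 or lower, scaled per plate to the spread of control and sample wells; inactive = z-score above -3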;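 also: negative z-score means lost luminescence so less FERM oligomerization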
IL1B NFkB inh: inhibitors of IL-1B driven NFkB p65 nuclear import, primary screen, imaging, HUVEC, IL-1B stimulus, high-content imaging | HUVEC IL-1B NFkB p65 nuclear translocation imaging | inhibition, % at 2 µM | actives 0.43% (n = 94,000);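 active = inhibition above about 30% together with a positive call from visual inspection of the well image, limit read from the data; inconclusive = inhibition above a set limit but visual check negative; inactive = inhibition not above a set limit, visual check negative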;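 also: nuclear over cytoplasmic p65 intensity ratio measured by imaging; 0% = IL-1B stimulated DMSO wells and 100% = unstimulated DMSO wells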
FAK blocker: FAK kinase inhibitors, primary screen, biochemical. inhibition, %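 (tested at 7 µM)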. Focal adhesion kinase 1 (Homo sapiens), Q05397. actives 0.84% (n = 97,000). biochemical FAK kinase activity assay. AID 727, 2007; in the data active = inhibition above about 19%;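 also: 0% = DMSO and 100% = reference compound high control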
HUVEC tox IL1B: cytotoxicity in IL-1B stimulated HUVEC, primary screen, cytotoxicity control for IL-1B NFkB translocation project, imaging, Hoechst nuclear count, IL-1B stimulus. HUVEC cell count loss. cell count reduction, % at 2 µM. actives 0.41% (n = 94,000);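 active = cell count reduction more than 3 SD above the screen-wide mean, cut at about 70% in these data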;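 also: normalized per plate to untreated control cells as the no-loss baseline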
IL1B NFkB pot: enhancers of NFkB p65 translocation in HUVEC – imaging, IL-1B stimulus, high-content imaging, primary screen. HUVEC IL-1B NFkB p65 nuclear translocation imaging. activation, % at 2 µM. actives 0.3% (n = 94,000). AID 819, 2007;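 active = activation above 40%, about the mean plus 3 SD, also judged a hit on visual image review; inconclusive = activation above 40% but not a hit on visual review; inactive = activation not above 40% and no visual hit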;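 also: percent activation is computed from the nuclear over cytoplasmic p65 intensity ratio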
JNK3 blocker: JNK3 kinase activity inhibitors, primary screen, biochemical, human, purified enzyme. inhibition, % at 8 µM. actives 0.61% (n = 60,000). HTS. Mitogen-activated protein kinase 10 (Homo sapiens), P53779; in the data active = inhibition above about 17%;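 also: 0% = DMSO and 100% = reference inhibitor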
Numbers without * were called inactive; ? = inconclusive; · = not tested or not shown. A selection: hits, their analogues and other compounds. The true share with any hit is near 2.4%.

SMILES	PTK2B oligo ant	IL1B NFkB inh	FAK blocker	HUVEC tox IL1B	IL1B NFkB pot	JNK3 blocker
O=C(Nc1ccccc1N1CCOCC1)c1ccc2ccccc2n1	-3.6*	-13	0	-8	13	2
CCN1CNC(=S)N(c2cc(C)ccc2C)C1	0.5	-7	3	-15	7	·
COc1ccccc1N1C(=O)c2ccccc2NC1c1ccncc1 (centres undefined)	-1.4	-4	-2	-34	4	·
COc1cccc(-c2n[nH]c(=S)n2Cc2ccco2)c1OC	-0.54	11	-4	15	-11	-13
Cc1nc2ccccc2nc(C)c1=NO	-0.81	12	0	8	-12	·
COc1ccc2[nH]c(=O)c(CN(Cc3nnnn3Cc3ccco3)C3CCCCC3)cc2c1	0.13	-27	1	-7	27	4
Cc1ccc2[nH]c(=O)c(CN(Cc3nnnn3C3CCCC3)C3CCCCC3)cc2c1	0.47	-12	-4	-71	12	-3
Cc1cccc(OCC(=O)Nc2ccc(N3CCN(C(=O)c4ccco4)CC3)cc2)c1	0.36	6	6	-6	-6	·
Cc1cccc(OCC(=O)NC(=S)Nc2ccc(S(=O)(=O)NC3CCCCC3)cc2)c1	1	7	1	-5	-7	·
FC(F)(F)c1nc2nncn2c2c1CCCCC2	0.15	-2	-1	0	3	0
Cc1ccc(CSc2ncccc2C(=O)O)cc1	1.2	-21	1	-57	21	·
CCOC(=O)C1=C(C)OC(N)=C(C#N)C1C1CCCCC1 (centres undefined)	-1.9	·	·	·	·	7
CS(=O)(=O)NCCOc1ccc(S(=O)(=O)N2CCCc3ccccc32)cc1	1.6	-1	0	-14	1	-1
O=C(NCC(c1cccnc1)N1CCN(c2ccccc2)CC1)c1ccc2c(c1)OCO2 (centres undefined)	-0.47	-32	-8	-2	33	0
CCOc1cc(-c2c(C#N)c(N)nc3c2CCCC3C)ccc1O (centres undefined)	-3.1*	1	0	-20	-1	0
Cc1cc(C)n2c(SCc3ccccc3Cl)nnc2n1	-0.89	31*	-3	27	-31	·
CCCCN(C(=O)CNC(=O)c1ccco1)C(C(=O)NC1CCCC1)c1ccc(OC)cc1 (centres undefined)	-0.14	-14	0	2	14	·
CCOC(=O)CCC(NC(=O)c1ccc(NCN2C(=O)c3ccccc3C2=O)cc1)C(=O)OCC (centres undefined)	0.64	-9	0	-36	9	28*
O=S(=O)(NCCc1ccncc1)c1cc(Br)ccc1F	0.65	-8	-2	92*	8	1
CCc1c(C(=O)N2CCOCC2)csc1C	2.2	98*	1	91*	-98	1
Cn1cnnc1SCCNS(=O)(=O)c1ccccc1	0.35	-2	1	-32	2	·
COc1ccc2[nH]c(=O)c(NC(N)=S)nc2c1	-0.41	6	5	89*	-7	·
Cc1ccc(S(=O)(=O)N(C)CC(=O)O/N=C(\N)c2ccc([N+](=O)[O-])cc2)cc1	1.6	-9	2	-2	9	·
Nc1nnc(CCOc2ccccc2Cl)s1	1.1	61*	-4	-148	-61	·
O=C(c1cccc(OC(F)F)c1)N1CCN(c2ncccn2)CC1	0.29	-15	1	19	15	-5
SMILES	PTK2B oligo ant	IL1B NFkB inh	FAK blocker	HUVEC tox IL1B	IL1B NFkB pot	JNK3 blocker
c1ccc(-n2ncc3c(N4CCN(CCOc5cccc6ccccc56)CC4)ncnc32)cc1	-0.32	1	2	12	-1	·
O=C(O/N=C1/CCCc2occc21)c1ccccc1	1.1	1	-1	72*	-1	·
Nc1nc(-c2ccccc2)cc(-c2ccccc2O)n1	-0.48	-11	2	-121	11	35*
CSc1cccc(NC(=O)Nc2ccc(Cl)cc2)c1	-1.6	76*	5	-11	-76	·
COc1ccc(OC)c(Nc2nc(N)nc(-c3cc4ccccc4o3)n2)c1	-1.3	-1	-1	-32	1	32*
CN(C)c1ccc(C2NCC(CCl)O2)cc1 (centres undefined)	0.77	-3	5	-19	3	·
Cc1ccnc(NC(=O)CCCOc2cc(=O)n(C)c3ccccc23)c1	-1.4	4	7	0	-4	27*
COc1ccc(CCNC(=O)CCn2c(SCC#N)nc3ccccc3c2=O)cc1OC	0.7	-10	-7	-22	10	·
COC(=O)c1sccc1NC(=O)c1ccc(OC)cc1	-3	8	-2	-8	-8	38*
Cc1cc(Cl)c(S(=O)(=O)N2CCSCC2)cc1OCC(N)=O	1.4	-1	-6	75*	1	-4
CCC(C)Sc1nc2c(c(=O)[nH]c(=O)n2C)n1C (centres undefined)	0.14	-7	-5	91*	7	-3
c1cncc(C2Nc3ccccc3-c3nc4ccccc4n32)c1 (centres undefined)	-3.3*	-15	1	7	15	·
CCc1ccc2nc(SCC(=O)N3CCCCC3)c(C#N)cc2c1	-1.6	5	9	-5	-5	·
CCNc1nc(NC(C)C)nc(Nn2cnnc2)n1	0.26	96*	-5	90*	-96	0
O=S(=O)(c1ccc2c(c1)OCCO2)N1CCC(c2nc3ccc(Cl)cc3[nH]2)CC1	-3.4*	14	3	-23	-14	1
O=C1/C(=C\c2ccccn2)SC(=S)N1Nc1ncc(C(F)(F)F)cc1Cl	-0.36	-4	-12	-16	4	·
COc1cccc(NC(=O)COC(=O)c2cccnc2)c1	0.6	-4	-2	-20	4	3
Cc1ccc(NC(=O)COc2ccc3oc4c(c3c2)CCCC4)nc1	1.6	-16	-1	80*	16	-4
Cc1ccc(-n2c(=O)[nH]cc(C(=O)Nc3ccc4c(c3)OCCO4)c2=O)cc1	-3.1*	·	-4	·	·	-1
O=C(N/N=C/c1ccc2c(c1)OCO2)c1cc(-c2ccc(F)cc2)nc2ccccc12	-0.01	·	·	·	·	·
CC(=O)Cc1nsc(Nc2ccc3c(c2)OCCO3)n1	-0.28	-5	0	-24	5	·
Fc1ccc(C2C3=C(Nc4ncnn42)c2ccccc2OC3c2ccncc2)cc1 (centres undefined)	-0.52	-6	6	-31	5	7
Nc1nc2c(s1)C(=O)CC(c1ccccc1)C2 (centres undefined)	-0.5	1	-3	-3	-1	·
Cc1noc(C)c1COC(=O)c1cc(C)n(-c2ccccc2)c1C	-3.1*	-6	4	30	7	-2
COC(=O)CC1(c2ccccc2)C(=O)c2ccccc2C1=O	-0.18	-7	1	-2	7	·
